Records with an inconclusive call do not appear. Activity calls are given as the source filed them. Rule for the calls, unless noted: active = hit-call score of the fitted dose curve at least 0.9, where 1 is the maximum; inactive = score below 0.9.
Key:
[1] = target: human AKT serine/threonine Kinase 1 (AKT1), AKT1 (gene 207) (UniProt P31749); experiment: NVS_ENZ_hAKT1: NovaScreen (NVS) Enzymatic Assay for human AKT serine/threonine Kinase 1 (AKT1) (AID 2283138; active = hit-call score of the fitted dose curve at least 0.9, where 1 is the maximum)
Outline: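 Recombinant AKT1, specific substrate, cell-free; 1 h; fluorescence intensity/electrophoretic mobility shift. Duplicate single-point 25 uM, then singleton CRC max 50 uM. DMSO = negative control/baseline; signal loss = inhibition.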

[2] = target: human AKT serine/threonine Kinase 2 (AKT2), AKT2 (gene 208) (UniProt P31751); experiment: NVS_ENZ_hAKT2: NovaScreen (NVS) Enzymatic Assay for human AKT serine/threonine Kinase 2 (AKT2) (AID 2283141; active = hit-call score of the fitted dose curve at least 0.9, where 1 is the maximum)
human AKT serine/threonine Kinase 2 (AKT2), AKT2 (gene 208), sequence (P31751 whole entry, looked up): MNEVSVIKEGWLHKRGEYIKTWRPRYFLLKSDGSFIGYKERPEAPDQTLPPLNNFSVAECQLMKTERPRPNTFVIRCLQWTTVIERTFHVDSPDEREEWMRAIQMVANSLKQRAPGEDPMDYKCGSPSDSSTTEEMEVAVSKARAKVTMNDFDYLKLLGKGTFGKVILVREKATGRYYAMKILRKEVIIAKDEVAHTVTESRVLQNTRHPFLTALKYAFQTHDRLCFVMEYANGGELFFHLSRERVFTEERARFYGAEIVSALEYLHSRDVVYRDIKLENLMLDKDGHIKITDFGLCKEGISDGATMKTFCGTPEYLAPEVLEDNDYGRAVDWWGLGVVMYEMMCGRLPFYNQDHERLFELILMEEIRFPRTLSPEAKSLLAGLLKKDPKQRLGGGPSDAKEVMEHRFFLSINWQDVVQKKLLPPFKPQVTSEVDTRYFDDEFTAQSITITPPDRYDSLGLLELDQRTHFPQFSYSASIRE
Outline: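 Cell-free fluorescence/electrophoretic mobility shift readout of recombinant human AKT2 activity, 1 h after chemical dosing. Duplicate primary screen at 25 uM, then singleton concentration-response up to 50 uM; loss of signal versus DMSO baseline.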

[3] = BSK_SAg_PBMCCytotoxicity: PBMC Cytotoxicity Assessment in the BioMAP Diversity Plus: SAg Assay (AID 2283093); settings: primary human HUVEC with PBMC;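 note: PBMC viability measured as Alamar Blue reduction fluorescence at 546/580 nm; fitted both ways against DMSO so a hit may be loss or gain of signal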;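 for AC50: PBMC superantigen activated with SEB plus TSST-1 one hour after compound addition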
Outline: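 HUVEC/PBMC co-culture; PBMC exposed to chemical 1 h before SEB and TSST-1 activation (20 ng/mL each), incubated 90 h, then Alamar Blue 6 h, fluorescence 546/580 nm. Bidirectional fit versus DMSO baseline.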

[4] = read-out: Interleukin-8 (IL8), CXCL8 (gene 3576); experiment: BSK_SAg_IL8: BioMAP Diversity Plus: SAg Assay for Interleukin-8 (IL8) Biomarker Activity (AID 2283094); settings: primary human HUVEC with PBMC; actives raise or lower the signal
Outline: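 ELISA read-out of IL-8 in a primary human vascular co-culture (umbilical vein endothelium plus PBMC), taken 24 h after compound addition. Values derive from bidirectional fits against DMSO negative controls.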

[5] = BSK_SAg_Proliferation: Cell Proliferation Assessment in the BioMAP Diversity Plus: SAg Assay (AID 2283095); settings: primary human HUVEC with PBMC;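 note: relative cell number as total protein by SRB absorbance in sub-confluent culture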
Outline: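 Cells (endothelium plus PBMC, human primary) were dosed with chemical, cultured 96 h, fixed in 10% TCA and stained with 0.1% SRB. Absorbance at 560 nm gave relative protein, fitted bidirectionally relative to DMSO.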

[6] = BSK_SAg_SRB: Viability Assessment in the BioMAP Diversity Plus: SAg Assay (AID 2283096); settings: primary human HUVEC with PBMC;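 note: cells read one day after compound addition; hits may be either gain or loss of signal compared with DMSO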
Outline: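 Human umbilical vein endothelial cells co-cultured with PBMC, read 24 h after compound dosing. Total protein measured by sulforhodamine B staining (0.1% SRB after 10% TCA fixation, absorbance 560 nm); bidirectional fit versus DMSO baseline.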

[7] = target: human CYP2A6, CYP2A6 (gene 1548) (UniProt P11509); experiment: NVS_ADME_hCYP2A6: NovaScreen (NVS) CYP450-related Enzyme Activity (ADME) Assay for human CYP2A6 (AID 2283099; active = hit-call score of the fitted dose curve at least 0.9, where 1 is the maximum)
human CYP2A6, CYP2A6 (gene 1548), sequence (P11509 whole entry, looked up): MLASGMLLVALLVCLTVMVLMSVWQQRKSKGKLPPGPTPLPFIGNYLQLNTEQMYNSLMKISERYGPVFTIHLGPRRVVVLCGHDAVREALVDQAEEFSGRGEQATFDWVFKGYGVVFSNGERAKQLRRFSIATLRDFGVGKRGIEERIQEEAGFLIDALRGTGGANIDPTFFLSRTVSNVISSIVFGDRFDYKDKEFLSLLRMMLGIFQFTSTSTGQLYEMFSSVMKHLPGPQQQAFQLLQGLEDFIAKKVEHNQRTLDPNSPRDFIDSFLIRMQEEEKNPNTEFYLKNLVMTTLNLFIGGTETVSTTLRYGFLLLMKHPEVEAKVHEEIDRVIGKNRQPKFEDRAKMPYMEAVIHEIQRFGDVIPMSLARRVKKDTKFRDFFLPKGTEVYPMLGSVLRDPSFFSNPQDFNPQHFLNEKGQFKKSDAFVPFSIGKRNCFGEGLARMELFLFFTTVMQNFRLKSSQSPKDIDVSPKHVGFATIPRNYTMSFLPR
Outline: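 Fluorescent substrate turnover by recombinant CYP2A6 (insect cell source), 0.5 h read. Screen: 10 uM, duplicate; threshold hits (e.g. 30% inhibition) → singleton concentration-response, top 20 uM. Positive and negative controls on every plate.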

[8] = target: human CYP1A1, CYP1A1 (gene 1543) (UniProt P04798); experiment: NVS_ADME_hCYP1A1: NovaScreen (NVS) CYP450-related Enzyme Activity (ADME) Assay for human CYP1A1 (AID 2283100; active = hit-call score of the fitted dose curve at least 0.9, where 1 is the maximum)
human CYP1A1, CYP1A1 (gene 1543), sequence (P04798 whole entry, looked up): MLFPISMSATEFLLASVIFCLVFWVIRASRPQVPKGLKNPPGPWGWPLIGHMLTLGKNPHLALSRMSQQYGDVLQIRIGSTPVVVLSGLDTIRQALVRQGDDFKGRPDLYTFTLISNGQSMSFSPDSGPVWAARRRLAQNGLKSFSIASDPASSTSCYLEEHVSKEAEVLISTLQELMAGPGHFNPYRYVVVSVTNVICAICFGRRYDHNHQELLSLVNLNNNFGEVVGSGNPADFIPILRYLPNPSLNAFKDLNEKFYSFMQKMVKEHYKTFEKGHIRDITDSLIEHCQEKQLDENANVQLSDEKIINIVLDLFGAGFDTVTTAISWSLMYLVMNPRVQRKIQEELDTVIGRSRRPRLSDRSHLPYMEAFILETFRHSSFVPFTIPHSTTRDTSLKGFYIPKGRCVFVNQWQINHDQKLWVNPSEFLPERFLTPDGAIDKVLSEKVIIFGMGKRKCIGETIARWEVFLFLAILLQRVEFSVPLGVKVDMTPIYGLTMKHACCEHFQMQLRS
Outline: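 Recombinant hCYP1A1 + fluorogenic substrate, cell-free; 1 h; fluorescence read. Single-point 10 uM (duplicate) → concentration series, max 20 uM. Acetonitrile negative control.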

[9] = target: human CYP2B6, CYP2B6 (gene 1555) (UniProt P20813); experiment: NVS_ADME_hCYP2B6: NovaScreen (NVS) CYP450-related Enzyme Activity (ADME) Assay for human CYP2B6 (AID 2283101; active = hit-call score of the fitted dose curve at least 0.9, where 1 is the maximum)
human CYP2B6, CYP2B6 (gene 1555), sequence (P20813 whole entry, looked up): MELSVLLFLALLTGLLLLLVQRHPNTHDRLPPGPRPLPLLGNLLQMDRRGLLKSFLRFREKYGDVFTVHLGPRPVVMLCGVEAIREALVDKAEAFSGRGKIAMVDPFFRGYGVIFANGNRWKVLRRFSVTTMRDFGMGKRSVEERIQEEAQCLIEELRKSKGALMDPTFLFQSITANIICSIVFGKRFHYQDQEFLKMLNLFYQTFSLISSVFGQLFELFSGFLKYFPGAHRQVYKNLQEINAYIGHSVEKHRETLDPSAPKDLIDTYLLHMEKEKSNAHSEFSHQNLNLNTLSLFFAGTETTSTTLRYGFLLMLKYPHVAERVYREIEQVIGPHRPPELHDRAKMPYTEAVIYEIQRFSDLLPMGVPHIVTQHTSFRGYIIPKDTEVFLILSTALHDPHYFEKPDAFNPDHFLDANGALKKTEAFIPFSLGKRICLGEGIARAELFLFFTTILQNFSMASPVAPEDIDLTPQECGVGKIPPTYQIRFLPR
Outline: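 Compounds were first screened in duplicate at 10 uM against recombinant enzyme, with the fluorescent product measured after 1 hour. Active compounds were retested over a concentration series. Loss of fluorescence versus acetonitrile control was scored as reduced enzyme activity.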

[10] = target: human CYP2D6, CYP2D6 (gene 1565) (UniProt P10635); experiment: NVS_ADME_hCYP2D6: NovaScreen (NVS) CYP450-related Enzyme Activity (ADME) Assay for human CYP2D6 (AID 2283107; active = hit-call score of the fitted dose curve at least 0.9, where 1 is the maximum)
human CYP2D6, CYP2D6 (gene 1565), sequence (P10635 whole entry, looked up): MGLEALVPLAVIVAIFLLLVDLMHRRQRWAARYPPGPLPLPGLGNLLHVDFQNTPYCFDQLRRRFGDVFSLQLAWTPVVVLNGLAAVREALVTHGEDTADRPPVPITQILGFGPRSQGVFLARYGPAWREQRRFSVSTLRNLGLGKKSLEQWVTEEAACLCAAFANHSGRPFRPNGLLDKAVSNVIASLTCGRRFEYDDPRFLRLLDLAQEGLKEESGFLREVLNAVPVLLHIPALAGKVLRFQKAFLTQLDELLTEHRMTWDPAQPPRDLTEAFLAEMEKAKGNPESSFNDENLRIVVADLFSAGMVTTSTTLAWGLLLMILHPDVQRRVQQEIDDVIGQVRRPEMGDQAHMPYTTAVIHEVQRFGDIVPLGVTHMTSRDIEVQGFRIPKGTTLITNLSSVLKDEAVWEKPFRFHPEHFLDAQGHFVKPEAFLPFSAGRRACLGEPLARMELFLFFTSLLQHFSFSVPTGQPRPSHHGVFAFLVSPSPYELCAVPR
Outline: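 Insect-cell recombinant enzyme + fluorogenic substrate, cell-free; 1 h incubation; fluorescence intensity readout. Acetonitrile = neg. ctrl/baseline. Single-point 10 uM, duplicate; follow-up concentration series.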

[11] = target: human CYP2C9, CYP2C9 (gene 1559) (UniProt P11712); experiment: NVS_ADME_hCYP2C9: NovaScreen (NVS) CYP450-related Enzyme Activity (ADME) Assay for human CYP2C9 (AID 2283108; active = hit-call score of the fitted dose curve at least 0.9, where 1 is the maximum)
human CYP2C9, CYP2C9 (gene 1559), sequence (P11712 whole entry, looked up): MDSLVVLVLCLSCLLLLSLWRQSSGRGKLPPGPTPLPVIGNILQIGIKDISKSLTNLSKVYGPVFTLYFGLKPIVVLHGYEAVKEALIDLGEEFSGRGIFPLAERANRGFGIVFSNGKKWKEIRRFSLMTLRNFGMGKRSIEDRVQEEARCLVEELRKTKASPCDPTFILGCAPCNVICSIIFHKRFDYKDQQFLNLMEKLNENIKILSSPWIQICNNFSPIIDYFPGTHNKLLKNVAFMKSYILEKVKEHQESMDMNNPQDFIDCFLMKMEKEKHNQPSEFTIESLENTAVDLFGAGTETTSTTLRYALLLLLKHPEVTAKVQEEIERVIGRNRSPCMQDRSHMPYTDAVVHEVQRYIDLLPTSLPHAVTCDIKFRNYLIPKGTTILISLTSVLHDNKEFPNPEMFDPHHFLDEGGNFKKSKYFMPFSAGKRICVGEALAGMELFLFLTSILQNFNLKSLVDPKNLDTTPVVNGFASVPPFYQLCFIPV
Outline: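 Recombinant human CYP2C9 expressed in SF9 cells, fluorogenic substrate, fluorescence read 0.75 h after dosing. Chemicals first run in duplicate at 10 uM, with actives followed in concentration series; loss of signal versus acetonitrile baseline.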

[12] = target: Cytochrome P450 3A4 (Homo sapiens) (UniProt P08684); experiment: NVS_ADME_hCYP3A4: NovaScreen (NVS) CYP450-related Enzyme Activity (ADME) Assay for human CYP3A4 (AID 2283110; active = hit-call score of the fitted dose curve at least 0.9, where 1 is the maximum)
Cytochrome P450 3A4 (Homo sapiens), sequence (P08684 whole entry, looked up): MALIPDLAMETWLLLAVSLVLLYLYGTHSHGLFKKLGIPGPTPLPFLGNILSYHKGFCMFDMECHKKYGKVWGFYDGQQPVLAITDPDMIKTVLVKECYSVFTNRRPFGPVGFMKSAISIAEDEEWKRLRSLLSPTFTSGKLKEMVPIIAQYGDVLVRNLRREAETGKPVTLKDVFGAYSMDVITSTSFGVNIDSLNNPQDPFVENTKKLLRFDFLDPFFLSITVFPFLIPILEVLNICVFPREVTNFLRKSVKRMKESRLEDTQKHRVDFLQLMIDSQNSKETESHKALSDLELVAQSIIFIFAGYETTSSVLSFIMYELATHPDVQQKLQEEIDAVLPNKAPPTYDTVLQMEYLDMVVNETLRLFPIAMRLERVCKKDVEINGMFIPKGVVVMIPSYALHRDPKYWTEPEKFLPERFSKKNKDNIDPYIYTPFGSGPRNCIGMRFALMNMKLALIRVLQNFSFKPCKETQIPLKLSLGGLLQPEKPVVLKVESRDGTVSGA
Outline: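 Cell-free recombinant enzyme expressed in insect cells; fluorescent substrate turnover read after 0.33 h, acetonitrile as negative control. Primary screen in duplicate at 10 uM, actives then tested in concentration series.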

[13] = target: Cytochrome P450 2C19 (Homo sapiens) (UniProt P33261); experiment: NVS_ADME_hCYP2C19: NovaScreen (NVS) CYP450-related Enzyme Activity (ADME) Assay for human CYP2C19 (AID 2283113; active = hit-call score of the fitted dose curve at least 0.9, where 1 is the maximum;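 for AC50: potency for inhibition seen as loss of fluorescent signal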)
Outline: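 Fluorescence intensity was measured 1 hour after chemicals were added to insect-cell-derived recombinant CYP2C19 with fluorogenic substrate. Decreased signal versus acetonitrile control was taken as reduced enzyme activity; initial testing used 10 uM in duplicate.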

[14] = target: human Acid Phosphatase 1 (ACP1), ACP1 (gene 52) (UniProt P24666); experiment: NVS_ENZ_hACP1: NovaScreen (NVS) Enzymatic Assay for human Acid Phosphatase 1 (ACP1) (AID 2283136; active = hit-call score of the fitted dose curve at least 0.9, where 1 is the maximum)
human Acid Phosphatase 1 (ACP1), ACP1 (gene 52), sequence (P24666 whole entry, looked up): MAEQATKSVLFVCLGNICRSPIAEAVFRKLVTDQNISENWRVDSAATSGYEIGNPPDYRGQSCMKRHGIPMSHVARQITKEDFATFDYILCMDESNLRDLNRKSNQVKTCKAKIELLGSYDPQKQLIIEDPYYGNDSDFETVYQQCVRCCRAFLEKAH
Outline: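 Recombinant enzyme expressed in Sf9 cells, tested cell-free; activity read by fluorescence with electrophoretic mobility shift separation of substrate and product, 1.5 h after dosing. Primary screen in duplicate at 25 uM, actives then run in concentration series; loss of signal versus DMSO.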

[15] = target: human Caspase 5 (CASP5), CASP5 (gene 838) (UniProt P51878); experiment: NVS_ENZ_hCASP5: NovaScreen (NVS) Enzymatic Assay for human Caspase 5 (CASP5) (AID 2283137; active = hit-call score of the fitted dose curve at least 0.9, where 1 is the maximum)
human Caspase 5 (CASP5), CASP5 (gene 838), sequence (P51878 whole entry, looked up): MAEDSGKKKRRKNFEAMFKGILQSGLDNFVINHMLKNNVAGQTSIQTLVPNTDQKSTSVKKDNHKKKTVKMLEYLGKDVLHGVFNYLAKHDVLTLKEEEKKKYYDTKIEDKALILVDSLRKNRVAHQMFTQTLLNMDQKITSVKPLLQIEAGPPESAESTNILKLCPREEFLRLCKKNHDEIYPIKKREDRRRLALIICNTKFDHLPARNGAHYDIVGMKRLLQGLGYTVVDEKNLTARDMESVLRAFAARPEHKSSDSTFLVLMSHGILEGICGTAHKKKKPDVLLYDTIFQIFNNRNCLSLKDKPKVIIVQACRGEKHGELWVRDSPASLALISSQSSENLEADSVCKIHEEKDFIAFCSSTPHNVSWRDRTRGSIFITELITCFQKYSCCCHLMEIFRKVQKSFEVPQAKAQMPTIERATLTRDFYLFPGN
Outline: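 E. coli-derived enzyme, cell-free, 2 h incubation, fluorescence intensity. 25 uM duplicate single-point; hits → concentration series to 50 uM. DMSO baseline, positive/negative controls on every plate.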

[16] = target: human Beta-secretase (BACE), BACE1 (gene 23621) (UniProt P56817); experiment: NVS_ENZ_hBACE: NovaScreen (NVS) Enzymatic Assay for human Beta-secretase (BACE) (AID 2283140; active = hit-call score of the fitted dose curve at least 0.9, where 1 is the maximum;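 note: hits are inhibitors that reduce fluorescent substrate signal versus DMSO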)
human Beta-secretase (BACE), BACE1 (gene 23621), sequence (P56817 whole entry, looked up): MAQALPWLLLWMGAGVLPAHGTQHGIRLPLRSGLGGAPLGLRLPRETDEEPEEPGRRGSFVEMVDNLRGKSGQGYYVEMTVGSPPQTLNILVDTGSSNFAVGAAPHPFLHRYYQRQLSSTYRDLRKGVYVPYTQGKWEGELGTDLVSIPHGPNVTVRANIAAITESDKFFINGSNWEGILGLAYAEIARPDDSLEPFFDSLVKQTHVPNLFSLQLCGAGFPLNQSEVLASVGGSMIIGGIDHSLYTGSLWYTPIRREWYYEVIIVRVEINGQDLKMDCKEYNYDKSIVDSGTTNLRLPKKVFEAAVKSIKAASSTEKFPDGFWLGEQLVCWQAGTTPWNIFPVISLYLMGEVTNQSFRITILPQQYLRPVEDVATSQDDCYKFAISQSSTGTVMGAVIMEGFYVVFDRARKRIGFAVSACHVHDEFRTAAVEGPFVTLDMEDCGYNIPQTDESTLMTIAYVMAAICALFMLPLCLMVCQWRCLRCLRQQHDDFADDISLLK
Outline: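 Compounds were first tested in duplicate at 25 uM, then actives in concentration series, against recombinant BACE1 from SF9 cells. Enzyme activity was measured by fluorescence intensity 1 hour after dosing, with DMSO as negative control.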

[17] = target: human CYP19A1, CYP19A1 (gene 1588) (UniProt P11511); experiment: NVS_ADME_hCYP19A1: NovaScreen (NVS) CYP450-related Enzyme Activity (ADME) Assay for human CYP19A1 (AID 2283098; active = hit-call score of the fitted dose curve at least 0.9, where 1 is the maximum;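 note: potency for inhibitors seen as loss of fluorescent enzyme signal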)
Outline: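 Recombinant enzyme in a cell-free format, read 0.5 h after dosing by fluorescence from a fluorogenic substrate. Loss of signal was fitted against acetonitrile as baseline. Primary screen in duplicate at 10 uM, actives then tested in concentration series.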

Measured: AC50

Cn1cnc([N+](=O)[O-])c1Sc1ncnc2nc[nH]c12
inactive: [1] | [2]

C[C@](N)(Cc1ccc(O)c(O)c1)C(=O)O
inactive: [4] | [6]
active: [3] 10.8 µM | [5] 23.9 µM

CC1=CC(=O)CC(C)(C)C1
inactive: [3] | [4] | [5] | [6] | [7]

CC(=O)OCCC(C)C
inactive: [3] | [4] | [5] | [6] | [8] | [9] | [10] | [12]
active: [11] 8.59 µM

Cc1ccc(C)c(O)c1
inactive: [3] | [4] | [5] | [6]

CC[C@H]1CC[C@H](NCc2cc3c(cc2OC)[C@H]2C[C@H]2C(=O)N3C)[C@H](c2ccccc2)N1
inactive: [3] | [4] | [5] | [6]

Fc1ccccc1[C@@H](F)COC1CCC(Nc2ncnc3[nH]ncc23)CC1 (stereo not given in full)
active: [3] 13.7 µM | [4] 20 µM | [5] 26.8 µM | [6] 25.4 µM
inactive: [8]

O=P(OC(CCl)CCl)(OC(CCl)CCl)OC(CCl)CCl
active: [4] 20 µM | [5] 25.3 µM | [9] 6.54 µM | [12] 6.65 µM | [13] 6.38 µM | [16] 8.73 µM
inactive: [3] | [6] | [7] | [11] | [14] | [15]

CC(C)=CCCC(C)=CC=O
inactive: [3] | [4] | [5] | [6] | [7] | [13]

CC(O)CN(CCN(CC(C)O)CC(C)O)CC(C)O (stereo not given)
inactive: [3] | [4] | [5] | [6]

CCOC(=O)COc1ccc2c(c1)CC(NCC(O)c1cccc(Cl)c1)CC2 (stereo not given)
inactive: [8] | [12]
active: [3] 27.2 µM | [4] 18.3 µM | [5] 31.7 µM | [6] 27.2 µM | [10] 2.51 µM | [13] 5.22 µM

CCOC(=O)CC(CC(=O)OCC)(OC(C)=O)C(=O)OCC
inactive: [3] | [4] | [5] | [6]

Nc1nc2ncc(CNc3ccc(C(=O)N[C@@H](CCC(=O)O)C(=O)O)cc3)nc2c(=O)[nH]1
inactive: [3] | [4] | [5] | [6] | [7] | [14] | [16]

Cn1c(=O)c2c(ncn2C)n(C)c1=O
inactive: [3] | [4] | [5] | [6]

CCOC(=O)c1ccc(C2CCC(NC[C@H](O)COc3ccc(O)c(NS(C)(=O)=O)c3)CC2)cc1 (stereo not given in full)
inactive: [9] | [12]
active: [3] 20.6 µM | [4] 28.8 µM | [5] 14.4 µM | [6] 26.3 µM | [17] 0.513 µM | [11] 2.14 µM | [13] 1.74 µM

CN(C)c1ccc(Cc2ccc(N(C)C)cc2)cc1
active: [5] 30.9 µM | [9] 1.02 µM | [13] 0.727 µM
inactive: [3] | [4] | [6] | [7] | [8]

Source: PubChem BioAssay (EPA / NIEHS)
